Bioassay records (PubChem)
NCOA2 inhibitor: human SRC2 (NCOA2) inhibition | Q15596 | HEK293 GAL4-SRC2 luciferase reporter, luminescence | inhibition, % at 9 µM | hit rate 0.17% among 370,000 | AID 651957;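 active means inhibition above the mean inhibition of all tested compounds plus 3 SD, set per campaign, cut at about 52% in these data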;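 further: 0% = DMSO treated cells and 100% = cells given Gossypol at 36 µM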
NR2F2 inh: inhibitors of human COUP-TFII (NR2F2); AID 686940; P24468; inhibition, % at 8.6 µM; HEK293T NGFI-A luciferase reporter, luminescence; hit rate 0.7% among 370,000;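 active means inhibition above a per-plate cutoff, mean inhibition of test wells between control levels plus 3 SD, cut at about 38% in these data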;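 further: cells cotransfected with COUP-TFII expression vector driving the NGFI-A reporter; 0% = median of COUP-TF2 test wells and 100% = reporter-only cells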
NR5A2 inv ag: NR5A2 inverse agonism in reporter assay | HEK293T StAR-luciferase reporter, LRH-1 transfected, 24 h | hit rate 0.13% among 360,000 | inhibition, % at 3.6 µM | AID 602396;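 active means inhibition above the mean inhibition of all tested compounds plus 3 SD, cut at about 73% in these data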;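 further: 0% = DMSO wells and 100% = reporter-only cells lacking LRH-1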
NCOA3 inh: human NCOA3 inhibition | HEK293 GAL4-SRC3 luciferase reporter, luminescence | inhibition, % at 3.6 µM | hit rate 0.17% among 360,000 | AID 588352;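 active means inhibition above a per-campaign cutoff, the mean of all compounds plus 3 SD, cut at about 60% in these data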;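 further: 0% = DMSO-treated cells and 100% = gossypol-treated cells at 36 µM; higher means less SRC3-driven luciferase light from the GAL4 reporter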
NCOA1 inh: human NCOA1 inhibition | Q15788 | HEK293 GAL4-SRC1 luciferase reporter, luminescence | inhibition, % at 3.6 µM | hit rate 0.12% among 360,000 | AID 588354;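 active means inhibition above the campaign mean plus 3 SD, with each screening campaign given its own cutoff, cut at about 60% in these data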;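 further: 0% = DMSO treated cells and 100% = gossypol at 36 µM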
Target sequence (Q15788 whole entry, looked up, the tested form may be a part): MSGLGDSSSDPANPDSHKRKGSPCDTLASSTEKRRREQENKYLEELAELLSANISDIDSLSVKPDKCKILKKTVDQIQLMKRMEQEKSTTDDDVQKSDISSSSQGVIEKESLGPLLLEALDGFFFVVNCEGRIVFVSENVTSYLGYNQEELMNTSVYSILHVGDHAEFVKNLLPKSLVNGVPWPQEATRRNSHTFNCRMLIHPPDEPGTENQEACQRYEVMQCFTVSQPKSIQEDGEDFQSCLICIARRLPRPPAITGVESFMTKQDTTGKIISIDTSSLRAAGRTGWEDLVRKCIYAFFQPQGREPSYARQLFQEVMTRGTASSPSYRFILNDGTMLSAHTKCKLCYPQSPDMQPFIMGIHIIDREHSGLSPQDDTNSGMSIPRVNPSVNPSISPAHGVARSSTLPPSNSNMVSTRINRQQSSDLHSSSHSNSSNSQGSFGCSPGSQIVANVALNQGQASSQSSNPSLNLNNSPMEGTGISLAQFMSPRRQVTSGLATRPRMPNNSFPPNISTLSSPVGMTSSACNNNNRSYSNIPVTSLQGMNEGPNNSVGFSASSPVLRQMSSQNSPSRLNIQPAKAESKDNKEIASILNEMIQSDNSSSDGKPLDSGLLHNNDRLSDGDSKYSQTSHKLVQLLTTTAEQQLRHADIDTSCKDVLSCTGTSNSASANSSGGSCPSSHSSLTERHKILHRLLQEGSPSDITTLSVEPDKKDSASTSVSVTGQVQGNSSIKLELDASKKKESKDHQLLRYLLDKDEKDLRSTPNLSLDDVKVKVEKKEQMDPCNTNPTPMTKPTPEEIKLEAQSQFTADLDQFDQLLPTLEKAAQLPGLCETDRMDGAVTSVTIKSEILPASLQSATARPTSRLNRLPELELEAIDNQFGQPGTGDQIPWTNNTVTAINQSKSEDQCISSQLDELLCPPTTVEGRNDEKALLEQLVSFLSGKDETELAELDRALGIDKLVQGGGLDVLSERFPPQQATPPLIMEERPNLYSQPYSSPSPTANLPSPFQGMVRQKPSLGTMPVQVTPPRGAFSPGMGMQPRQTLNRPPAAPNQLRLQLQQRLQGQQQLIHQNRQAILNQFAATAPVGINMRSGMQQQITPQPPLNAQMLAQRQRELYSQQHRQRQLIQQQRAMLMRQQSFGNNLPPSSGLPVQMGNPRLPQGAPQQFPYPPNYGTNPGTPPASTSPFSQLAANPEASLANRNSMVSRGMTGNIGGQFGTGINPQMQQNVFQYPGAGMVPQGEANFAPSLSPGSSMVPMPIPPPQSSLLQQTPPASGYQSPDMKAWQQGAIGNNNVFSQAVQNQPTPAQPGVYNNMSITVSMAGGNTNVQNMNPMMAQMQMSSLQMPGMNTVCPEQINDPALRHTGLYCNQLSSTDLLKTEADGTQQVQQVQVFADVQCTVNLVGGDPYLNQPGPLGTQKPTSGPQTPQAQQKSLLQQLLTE
Gal4-VP16 ctr: counter-screen for COUP-TFII antagonists: inhibitors of VP16. inhibition, % at 8.5 µM. AID 687007. shares compounds with NR2F2 inh. HEK293 Gal4-VP16 luciferase reporter, luminescence. hit rate 25% among 2,500; in the data active means inhibition above about 13%
NR2F2 inh conf: confirmation of human COUP-TFII (NR2F2) inhibitors; shares compounds with NR2F2 inh; HEK293 NGFI-A luciferase reporter, luminescence; inhibition, % at 8.5 µM; hit rate 45% among 2,500; AID 687008;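 active means mean inhibition over three repeats above a set limit taken from the earlier primary screen, cut at about 38% in these data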;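 further: 100% = cells given the luciferase reporter alone without the COUP-TF2 vector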
* = called active by the depositor; x = not tested or not shown; ! = a repeat was not active. Hits are enriched below; roughly 0.84% of the tested compounds scored in any of these assays.

SMILES	NCOA2 inhibitor	NR2F2 inh	NR5A2 inv ag	NCOA3 inh	NCOA1 inh	Gal4-VP16 ctr	NR2F2 inh conf
COc1ccc(-n2nnnc2C(CCc2ccccc2)N2CCC(n3c(=O)[nH]c4ccccc43)CC2)cc1 (stereo unspecified)	-3	39*	41	53	41	1	22
CC(=O)C1CCC2(O)C3CCC4=CC(=O)CCC4(C)C3CCC12C (stereo unspecified)	1	6	16	-4	2	x	x
COc1cc(O)c2c(c1)/C=C/C[C@H](O)[C@H](O)[C@@H](O)/C=C/C[C@H](C)OC2=O	10	-3	x	x	x	x	x
COc1cc2c(cc1OC)C1C(=O)c3ccc4c(c3OC1CO2)CC(C(C)C)O4 (stereo unspecified)	24	73*	45	20	31	-1	69*
O=C(CCNC(=O)N1C[C@H]2C[C@@H](C1)c1cccc(=O)n1C2)Nc1cccc(Cl)c1	-13	-26	-12	8	-2	x	x
COc1ccc(CC(=O)N2CCN(C)CC2)cc1	10	18	1	17	-14	x	x
Nc1ncnc2c1ccn2[C@@H]1O[C@H](CO)[C@@H](O)[C@H]1O	64*	64*	103*	89*	82*	32*	51*
COc1ccc(-[n+]2c(-c3ccccc3)cc(-c3ccccc3)cc2-c2ccccc2)cc1	21	57*	x	x	x	20*	60*
CN1c2ccc(Br)cc2[C@H]2NCC[C@H]2[C@H]1CO	0	8	x	x	x	x	x
CCC(c1nnnn1-c1ccc(OC)cc1)N1CCC(n2c(=O)[nH]c3ccccc32)CC1 (stereo unspecified)	-29	-6	10	-44	-21	x	x
CCOC(=O)[C@@H]1[C@H]2COc3ccc(Br)cc3[C@@H]2N2C(=O)N(c3cccc(C)c3)C(=O)[C@]12C	-20	-8	7	3	1	x	x
COc1ccc2c3c([nH]c2c1)[C@H](C=C(C)C)N1C(=O)[C@@H]2CCCN2C(=O)[C@@H]1C3	-8	6	x	x	x	x	x
Clc1cccc(NC2=NCCS2)c1	-12	-2	-2	2	-14	x	x
C[C@@H]1CC[C@H]2[C@@H](C)C(=O)O[C@@H]3O[C@@]4(C)CC[C@@H]1[C@]32OO4	9	2	23	-2	6	x	x
CCC(C)NC(=O)CCC(=O)OC1O[C@H]2OC3(C)CC[C@H]4[C@H](C)CCC(C1C)C24OO3 (stereo partly specified)	10	51*	91*	77*	62*	12	49*
O=C(O)c1cc2ccccc2n1C1CCN(Cc2ccccc2)CC1	-6	-15	x	x	x	x	x
Oc1ccc(-[n+]2c(-c3ccccc3)cc(-c3ccccc3)cc2-c2ccccc2)cc1	37	62*	34	-48	17	8	51*
CCC(C)C1NC(=O)C(NC(=O)C(CC(C)C)N(C)C(=O)C2CCCN2C(=O)C(C)O)C(C)OC(=O)C(Cc2ccc(OC)cc2)N(C)C(=O)C2CCCN2C(=O)C(CC(C)C)NC(=O)[C@H](C)C(=O)[C@H](C(C)C)OC(=O)CC1O (stereo partly specified)	78*	91*	97*	94*	95*	21*	88*
COC(=O)C12OCC34C(CC5C(C)=C(O)C(=O)CC5(C)C3C(O)C1O)OC(=O)C(OC(=O)/C=C(\C)C(C)C)C24 (stereo unspecified)	74*	94*	98*	94*	96*	20*	88*
C[C@H]1CCC/C=C/[C@@H]2C[C@H](O)C[C@H]2[C@H](O)/C=C/C(=O)O1	26	50*	90*	68*!	23	10	33
CC1=CC2OC3CC4OC(=O)C=CC=CC(C(C)O)OCC(O)C(C)CC(=O)OCC2(CC1O)C4(C)C31CO1 (stereo unspecified)	71*	90*	99*	94*	95*	23*	93*
NC(=S)c1cn(C2OC(CO)C(O)C2O)c2ncnc(N)c12 (stereo unspecified)	71*	68*	94*	88*	89*	53*	68*
CC[n+]1c(/C=C/C=C/c2ccc(N(C)C)cc2)sc2ccccc21	-21	79*	59	62*	34	23*	82*
CC=C(C)C1(CCC)C(=O)NC(=S)NC1=O	-16	-2	-29	-11	-3	x	x
C[C@H]1CCCC(=O)CCC/C=C/c2cc(O)cc(O)c2C(=O)O1	-18	12	-13	15	21	x	x
SMILES	NCOA2 inhibitor	NR2F2 inh	NR5A2 inv ag	NCOA3 inh	NCOA1 inh	Gal4-VP16 ctr	NR2F2 inh conf
CC[C@@H](O)C[C@H]1CCC[C@@]2(C[C@@H]3OC(=O)/C=C/[C@@](C)(O)[C@@H](O)[C@H](C)[C@@H](O)[C@H](OC4CCC(N(C)C)C(C)O4)[C@@H](O)[C@](C)(O)CCCCC/C=C/[C@@H]4CC(C)(C)O[C@@]4(O)C[C@H](O2)[C@H]3C)O1 (stereo partly specified)	-17	80*	92*	73*	69*	3	73*
COc1cc2c(cc1OC)[C@@H]1C(=O)c3ccc4c(c3O[C@@H]1CO2)C[C@H](C(C)C)O4	24	67*	45	20	10	3	63*
CC(=Nc1ccccc1N)c1c(O)n(C)c(=O)n(C)c1=O	-19	-37	-91	-92	-81	x	x
COc1ccc(CC2NCC(O)C2OC(C)=O)cc1 (stereo unspecified)	68*	88*	103*	95*	95*	22*	82*
Cc1cc(C)c(S(=O)(=O)N2Cc3ccccc3-n3nncc3C2)c(C)c1	31	40*	12	-1	15	0	18
Nc1cccc(SC2CC(=O)N(c3ccc(Cl)cc3C(=O)c3ccccc3)C2=O)c1 (stereo unspecified)	38	11	-20	-1	1	x	x
CC(=O)OC1(C)CC(C)C(=O)C(C(O)CC2CC(=O)NC(=O)C2)C1 (stereo unspecified)	65*	91*	103*	95*	96*	15*	84*
C[C@@H]1C[C@@H]([C@H](O)CC2CC(=O)NC(=O)C2)C(=O)[C@@H](C)C1	70*	87*	103*	93*	93*	-2	67*
CC(C)C(NC(=O)OCc1ccccc1)P(=O)(Oc1ccccc1)Oc1ccccc1 (stereo unspecified)	18	20	x	x	x	x	x
O=c1[nH]cc(N(CCCl)CCCl)c(=O)[nH]1	-1	-9	x	x	x	x	x
CCC(C)C(NC(=O)CCCNC(=O)CCC(=O)OC1O[C@H]2OC3(C)CC[C@H]4[C@H](C)CCC(C1C)C24OO3)C(=O)O (stereo partly specified)	-24	49*	90*	68*	47	-1	46*
C[C@@H]1O[C@@H](O[C@@H]2C=C3CCC4C(CC[C@]5(C)[C@@H](c6ccc(=O)oc6)CC[C@]45O)[C@@]3(C)CC2)[C@H](O)[C@H](O)[C@H]1O (stereo partly specified)	71*	81*	103*	93*	90*	56*	82*
C=C1C(=O)O[C@@H]2C[C@@H](C)[C@@H]3C=CC(=O)[C@@]3(C)[C@@H](O)[C@H]12	85*	97*	87*	61	37	84*	99*
COc1cc2c(cc1OC)[C@H]1C(=O)c3ccc4c(c3O[C@H]1CO2)C[C@@H](C(C)(C)O)O4	11	6	10	-5	3	x	x
C[C@@H]1O[C@@H](O[C@@H]2C=C3CC[C@@H]4C(CC[C@]5(C)[C@@H](c6ccc(=O)oc6)CC[C@]45O)[C@@]3(C)CC2)[C@H](O)[C@H](O)[C@H]1O (stereo partly specified)	58*	73*	100*	91*	93*	55*	81*
